Results filed as inconclusive are left out. Entries that show only a call come without a potency. Activity calls are given as the source filed them. Calls come from the whole dose curve; as a rule, active = well fitted curve in the direction sought with a large enough effect; inconclusive = small, poorly fitted or top-dose-only effect, or another doubt; inactive = no such curve, though single readings can be large; an effect the other way counts as inactive or inconclusive.
Assay: Cell Viability - LYMP1-002 - Assay at 16 hr (AID 948)
Conditions: LYMP1-002 lymphoblastoid cell viability; series mostly up to 92.2 µM
Procedure, shortened: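 In this qHTS, lymphoblastoid LYMP1-002 cells (human) receive compounds for 16 hr at 37 C. Viability is taken from CellTiter-Glo ATP luminescence, and AC50 derives from standard Hill fits.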

Row | Compound | outcome
1 | C=C(C)[C@H]1CC=C(C)C(=O)C1 | inactive
2 | C=CC(C)(O)CCC=C(C)C (stereo not drawn) | inactive
3 | COS(C)(=O)=O | inactive

Assay: MultiTox-Fluor Cytotoxicity Assay - LYMP1-002 - Live Cells (AID 955)
Conditions: LYMP1-002 lymphoblastoid live-cell protease fluorescence viability; series mostly up to 46.1 µM
Procedure, shortened: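 Human lymphoblastoid LYMP1-002 cells, 2500/well in complete medium, rested 5 hr at 37 C, then exposed to compounds for 16 hr at 37 C. Live-cell protease cleavage of GF-AFC read by fluorescence (Ex/Em 405/510) after 60 min at room temperature; AC50 from Hill fits.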

Row | Compound | outcome
4 | C=C(C)[C@H]1CC=C(C)C(=O)C1 | inactive
5 | C=CC(C)(O)CCC=C(C)C (stereo not drawn) | inactive
6 | COS(C)(=O)=O | inactive

Assay: MultiTox-Fluor Cytotoxicity Assay - LYMP1-002 - Dead Cells (AID 960); note: nearly all actives have a fitted effect of over 60% in size
Conditions: LYMP1-002 lymphoblastoid cells, dead-cell protease fluorescence; series mostly up to 46.1 µM
Procedure, shortened: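 Human lymphoblastoid cells (LYMP1-002), 2500/well in complete medium, were exposed to compounds for 16 hr at 37 C. Dead-cell protease activity was read as bis-AAF-R110 fluorescence (Ex/Em 485/520), normalized to DMSO and 15 uM tetraoctylammonium bromide; AC50 from Hill fits.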

Row | Compound | outcome
7 | C=C(C)[C@H]1CC=C(C)C(=O)C1 | inactive
8 | C=CC(C)(O)CCC=C(C)C (stereo not drawn) | inactive
9 | COS(C)(=O)=O | inactive

Assay: MultiTox-Fluor Cytotoxicity Assay - LYMP1-003 - Dead Cells (AID 961); note: nearly all actives have a fitted effect of over 70% in size
Conditions: LYMP1-003 lymphoblastoid cells, dead-cell protease fluorescence; series mostly up to 92.2 µM
Procedure, shortened: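 Acute toxicity is scored as increased dead-cell protease activity in human lymphoblastoid LYMP1-003 cells after 16 h compound exposure in complete culture medium. Activity is normalized to DMSO basal and 15 uM tetraoctylammonium bromide as full response.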

Row | Compound | outcome
10 | C=C(C)[C@H]1CC=C(C)C(=O)C1 | inactive
11 | C=CC(C)(O)CCC=C(C)C (stereo not drawn) | inactive
12 | COS(C)(=O)=O | inactive

Assay: MultiTox-Fluor Cytotoxicity Assay - LYMP1-003 - Live Cells (AID 962);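 note: cytotoxic hits lower the live-cell protease signal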
Conditions: LYMP1-003 lymphoblastoid cells, MultiTox-Fluor live-cell protease fluorescence; series mostly up to 92.2 µM
Procedure, shortened: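 LYMP1-003 human lymphoblastoid cells (2500/well) in complete medium were preincubated 5 hr at 37 C, then exposed to compounds for 16 hr at 37 C. Live-cell protease cleavage of GF-AFC read by fluorescence (Ex/Em 405/510); AC50 from Hill fits.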

Row | Compound | outcome
13 | C=C(C)[C@H]1CC=C(C)C(=O)C1 | inactive
14 | C=CC(C)(O)CCC=C(C)C (stereo not drawn) | inactive
15 | COS(C)(=O)=O | inactive

Assay: Cell Viability - LYMP1-003 - Assay at 24 hr (AID 963)
Conditions: LYMP1-003 lymphoblastoid cell viability; series mostly up to 92.2 µM
Procedure, shortened: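 Human lymphoblastoid LYMP1-003 cells (2500/well) were rested 5 hr at 37 C, then exposed to compounds in complete medium for 24 hr at 37 C. Cellular ATP was quantified by CellTiter-Glo luminescence, and AC50 values came from Hill fits of concentration-response data.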

Row | Compound | outcome
16 | C=C(C)[C@H]1CC=C(C)C(=O)C1 | inactive
17 | C=CC(C)(O)CCC=C(C)C (stereo not drawn) | inactive
18 | COS(C)(=O)=O | inactive

Assay: Cell Viability - LYMP1-003 - Assay at 40 hr (AID 964); note: nearly all actives have a fitted effect of over 60% in size
Conditions: LYMP1-003 lymphoblastoid viability; series mostly up to 92.2 µM
Procedure, shortened: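 Human lymphoblastoid LYMP1-003 cells, 2500/well in complete medium, rested 5 hr at 37 C, then exposed to compounds for 40 hr at 37 C. Viability read as intracellular ATP by CellTiter-Glo luminescence; AC50 from Hill fits of concentration-response data.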

Row | Compound | outcome
19 | C=C(C)[C@H]1CC=C(C)C(=O)C1 | inactive
20 | C=CC(C)(O)CCC=C(C)C (stereo not drawn) | inactive
21 | COS(C)(=O)=O | inactive

Assay: Cell Viability - LYMP2-004 (AID 966); note: nearly all actives have a fitted effect of over 65% in size
Conditions: LYMP2-004 lymphoblastoid cell viability, qHTS; series mostly up to 92.2 µM
Procedure, shortened: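 Human lymphoblastoid cells (2500/well) in complete medium were treated with compounds for 24 hr at 37 C, then intracellular ATP was measured by CellTiter-Glo luminescence. AC50 values came from Hill-equation fits of concentration-response data.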

Row | Compound | outcome
22 | C=C(C)[C@H]1CC=C(C)C(=O)C1 | inactive
23 | C=CC(C)(O)CCC=C(C)C (stereo not drawn) | inactive
24 | COS(C)(=O)=O | inactive

Assay: Cell Viability - LYMP2-005 (AID 967)
Conditions: LYMP2-005 lymphoblastoid cell viability; series mostly up to 92.2 µM
Procedure, shortened: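 Luciferase-based ATP quantitation served as the viability measure in human lymphoblastoid LYMP2-005 cells exposed to test compounds for 24 h at 37 C in complete culture medium. Potency (AC50) was obtained by fitting concentration-response curves with the Hill equation.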

Row | Compound | outcome
25 | C=C(C)[C@H]1CC=C(C)C(=O)C1 | inactive
26 | C=CC(C)(O)CCC=C(C)C (stereo not drawn) | inactive
27 | COS(C)(=O)=O | inactive

Assay: Cell Viability - LYMP2-009 (AID 968); note: nearly all actives have a fitted effect of over 55% in size
Conditions: LYMP2-009 lymphoblastoid cell viability; series mostly up to 92.2 µM

Row | Compound | outcome
28 | C=C(C)[C@H]1CC=C(C)C(=O)C1 | inactive
29 | C=CC(C)(O)CCC=C(C)C (stereo not drawn) | inactive
30 | COS(C)(=O)=O | inactive

Assay: Cell Viability - LYMP2-011 (AID 969); note: nearly all actives have a fitted effect of over 60% in size
Conditions: LYMP2-011 lymphoblastoid cells viability; series mostly up to 92.2 µM
Procedure, shortened: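 Human lymphoblastoid cells (2500/well) were plated in complete medium, preincubated 5 hr at 37 C, then exposed to compounds for 24 hr at 37 C. Intracellular ATP was read by CellTiter-Glo luminescence, and AC50 came from Hill-equation concentration-response fits.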

Row | Compound | outcome
31 | C=C(C)[C@H]1CC=C(C)C(=O)C1 | inactive
32 | C=CC(C)(O)CCC=C(C)C (stereo not drawn) | inactive
33 | COS(C)(=O)=O | inactive

Assay: Cell Viability - LYMP2-013 (AID 970); note: nearly all actives have a fitted effect of over 55% in size
Conditions: LYMP2-013 lymphoblastoid cells viability; series mostly up to 92.2 µM
Procedure, shortened: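 Human lymphoblastoid cells, 2500/well, were preincubated 5 hr at 37 C, then treated with compounds for 24 hr at 37 C in complete medium. Intracellular ATP was read by CellTiter-Glo luminescence; AC50 from Hill-equation fits of concentration-response data.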

Row | Compound | outcome
34 | C=C(C)[C@H]1CC=C(C)C(=O)C1 | inactive
35 | C=CC(C)(O)CCC=C(C)C (stereo not drawn) | inactive
36 | COS(C)(=O)=O | inactive

Assay: Cell Viability - LYMP2-015 (AID 971); note: nearly all actives have a fitted effect of over 55% in size
Conditions: LYMP2-015 lymphoblastoid cell viability; series mostly up to 92.2 µM
Procedure, shortened: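 Human lymphoblastoid cells (2500/well) in complete medium were preincubated 5 hr at 37 C, then compound-treated 24 hr at 37 C. Intracellular ATP was read by CellTiter-Glo luminescence after 30 min at room temperature; AC50 came from Hill-equation concentration-response fits.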

Row | Compound | outcome
37 | C=C(C)[C@H]1CC=C(C)C(=O)C1 | inactive
38 | C=CC(C)(O)CCC=C(C)C (stereo not drawn) | inactive
39 | COS(C)(=O)=O | inactive

Assay: Cell Viability - LYMP2-017 (AID 972); note: nearly all actives have a fitted effect of over 55% in size
Conditions: LYMP2-017 lymphoblastoid cell viability; series mostly up to 92.2 µM
Procedure, shortened: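 Human lymphoblastoid cells (2500/well) were seeded in complete medium, held 5 hr at 37 C, then exposed to compounds for 24 hr at 37 C. Intracellular ATP was read by CellTiter-Glo luminescence after 30 min at room temperature, with AC50 values from Hill-equation fits.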

Row | Compound | outcome
40 | C=C(C)[C@H]1CC=C(C)C(=O)C1 | inactive
41 | C=CC(C)(O)CCC=C(C)C (stereo not drawn) | inactive
42 | COS(C)(=O)=O | inactive

Assay: Cell Viability - LYMP2-019 (AID 973); note: nearly all actives have a fitted effect of over 55% in size
Conditions: LYMP2-019 lymphoblastoid cell line viability; series mostly up to 92.2 µM
Procedure, shortened: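 Human lymphoblastoid cells were seeded at 2500 cells/well, preincubated 5 hr at 37 C, then exposed to compounds for 24 hr at 37 C in complete medium. Intracellular ATP was measured by CellTiter-Glo luminescence; AC50 from Hill fits.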

Row | Compound | outcome
43 | C=C(C)[C@H]1CC=C(C)C(=O)C1 | inactive
44 | C=CC(C)(O)CCC=C(C)C (stereo not drawn) | inactive
45 | COS(C)(=O)=O | inactive

Assay: Cell Viability - LYMP2-021 (AID 974)
Conditions: LYMP2-021 lymphoblastoid cells viability; series mostly up to 92.2 µM
Procedure, shortened: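 Human lymphoblastoid cells (2500/well) were preincubated 5 hr at 37 C, then exposed to compounds for 24 hr at 37 C in complete medium. Intracellular ATP was read by CellTiter-Glo luminescence; AC50 came from Hill-equation fits of concentration-response data.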

Row | Compound | outcome
46 | C=C(C)[C@H]1CC=C(C)C(=O)C1 | inactive
47 | C=CC(C)(O)CCC=C(C)C (stereo not drawn) | inactive
48 | COS(C)(=O)=O | inactive

Reference: PubChem BioAssay (NCATS)
